Results taken from PubChem BioAssay AID1159580 (chemical genetic matrix, 2015).
The campaign covered roughly 5,500 compounds. About 2,000 (36%) were called active. Another 18% or so got no clear call; they are omitted. No stated cut-off is given here; in the data, active means normalized growth mostly below about 0.91 (no sharp cut-off); inconclusive means no clear call, values can overlap the other calls; inactive means mostly above about 0.92. The list shows a part of the results.

Assay: chemical genetic growth profiling, strain panel (AID 1159580);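 further: tested at 20 µM; growth read once vehicle control cultures reached saturation at 30 °C; 1 = growth at the plate median or of vehicle wells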
Details: S. cerevisiae deletion strains, growth OD

Measured: normalized growth

CC(=O)NCCCCCC(=O)O
inactive: locus YAL013W, strain DEP1, stronger effect = lower value 1.01 | locus YAL021C, strain ccr4, stronger effect = lower value 1.01 | locus YAL026C, strain drs2, stronger effect = lower value 0.978 | locus YAL030W, strain snc1, stronger effect = lower value 0.99 | locus YBL061C, strain skt5, stronger effect = lower value 0.99 | locus YBR009C, strain hhf1, stronger effect = lower value 0.979 | locus YBR021W, strain FUR4, stronger effect = lower value 1.02 | locus YBR023C, strain chs3, stronger effect = lower value 0.984 | locus YBR171W, strain sec66, stronger effect = lower value 0.999 | locus YBR229C, strain ROT2, stronger effect = lower value 1.01 | locus YBR231C, strain swc5, stronger effect = lower value 0.998 | locus YBR279W, strain paf1, stronger effect = lower value 0.998 | locus YCL011C, strain gbp2, stronger effect = lower value 0.968 | locus YCL016C, strain dcc1, stronger effect = lower value 1 | locus YCL029C, strain bik1, stronger effect = lower value 0.988 | locus YCL061C, strain MRC1, stronger effect = lower value 1 | locus YCL069W, strain vba3, stronger effect = lower value 0.979 | locus YCR088W, strain abp1, stronger effect = lower value 0.99 | locus YDL005C, strain med2, stronger effect = lower value 0.984 | locus YDL035C, strain GPR1, stronger effect = lower value 1.02 | locus YDL040C, strain nat1, stronger effect = lower value 0.995 | locus YDL074C, strain BRE1, stronger effect = lower value 1.04 | locus YDL101C, strain DUN1, stronger effect = lower value 1.02 | locus YDL134C, strain PPH21, stronger effect = lower value 1 | locus YDL185W, strain tfp1, stronger effect = lower value 0.985 | locus YDL192W, strain arf1, stronger effect = lower value 0.988 | locus YDR001C, strain nth1, stronger effect = lower value 0.987 | locus YDR069C, strain doa4, stronger effect = lower value 0.993 | locus YDR101C, strain arx1, stronger effect = lower value 0.986 | locus YDR137W, strain rgp1, stronger effect = lower value 1.01 | locus YDR159W, strain sac3, stronger effect = lower value 0.976 | locus YDR162C, strain NBP2, stronger effect = lower value 1.01 | locus YDR195W, strain ref2 0.982 | locus YDR297W, strain sur2, stronger effect = lower value 0.993 | locus YDR318W, strain mcm21, stronger effect = lower value 0.992 | locus YDR334W, strain swr1, stronger effect = lower value 0.979 | locus YDR335W, strain msn5, stronger effect = lower value 1 | locus YDR388W, stronger effect = lower value 0.97 | locus YDR392W, strain spt3, stronger effect = lower value 0.891 | locus YDR502C, strain sam2, stronger effect = lower value 0.98 | locus YEL003W, strain gim4, stronger effect = lower value 0.969 | locus YEL037C, strain rad23, stronger effect = lower value 0.972 | locus YEL061C, strain CIN8 (second series), stronger effect = lower value 0.977 | locus YEL061C, strain CIN8, stronger effect = lower value 1.01 | locus YER015W, strain faa2, stronger effect = lower value 1 | locus YER016W, strain bim1, stronger effect = lower value 0.997 | locus YER110C, stronger effect = lower value 0.986 | locus YER111C, strain swi4, stronger effect = lower value 0.967 | locus YER155C, strain BEM2 (second series), stronger effect = lower value 1.01 | locus YER155C, strain BEM2, stronger effect = lower value 1.01 | locus YER167W, strain BCK2, stronger effect = lower value 1 | locus YFR010W, strain ubp6, stronger effect = lower value 0.983 | locus YGL078C, strain dbp3, stronger effect = lower value 0.974 | locus YGL086W, strain mad1, stronger effect = lower value 1 | locus YGL167C, strain pmr1, stronger effect = lower value 0.969 | locus YGL173C, strain kem1, stronger effect = lower value 0.99 | locus YGL227W, strain vid30, stronger effect = lower value 0.97 | locus YGL240W, strain doc1, stronger effect = lower value 0.993 | locus YGL248W, strain PDE1, stronger effect = lower value 1.03 | locus YGL253W, strain hxk2, stronger effect = lower value 0.991 | locus YGR135W, strain pre9, stronger effect = lower value 0.979 | locus YGR229C, strain SMI1, stronger effect = lower value 1.01 | locus YGR252W, strain gcn5, stronger effect = lower value 0.954 | locus YHR013C, strain ard1, stronger effect = lower value 0.946 | locus YHR027C, strain rpn1, stronger effect = lower value 1.01 | locus YHR030C, strain SLT2, stronger effect = lower value 1.01 | locus YHR079C, strain IRE1 (second series), stronger effect = lower value 0.992 | locus YHR094C, strain hxt1, stronger effect = lower value 0.984 | locus YHR129C, strain ARP1, stronger effect = lower value 1.01 | locus YHR142W, strain chs7, stronger effect = lower value 1.02 | locus YHR200W, strain rpn10, stronger effect = lower value 0.994 | locus YIL066C, strain RNR3, stronger effect = lower value 1.03 | locus YIL073C, strain SPO22, stronger effect = lower value 0.979 | locus YIL125W, strain kgd1, stronger effect = lower value 0.981 | locus YIR030C, strain dcg1, stronger effect = lower value 0.998 | locus YJL092W, strain hpr5, stronger effect = lower value 0.99 | locus YJL095W, strain BCK1 (second series), stronger effect = lower value 1.01 | locus YJL095W, strain BCK1, stronger effect = lower value 1.03 | locus YJL115W, strain asf1, stronger effect = lower value 0.98 | locus YJL129C, strain trk1, stronger effect = lower value 1 | locus YJL134W, strain LCB3, stronger effect = lower value 1.01 | locus YJL154C, strain vps35, stronger effect = lower value 0.978 | locus YJL164C, strain tpk1, stronger effect = lower value 1.02 | locus YJL166W, strain qcr8, stronger effect = lower value 1.01 | locus YJL168C, strain set2, stronger effect = lower value 0.986 | locus YJL187C, strain SWE1 (second series), stronger effect = lower value 1.03
